Compound activity: PubChem, National Center for Advancing Translational Sciences (NCATS)
HEK293 tox: cytotoxicity counter-screen for GLP-1 receptor inverse agonists. Potency, µM (doses to about 38.3 µM), actives largely listed as inhibitors. HEK293 cAMP-luciferase reporter cells, luminescence, 24 h. actives 0.13% (n = 410,000);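 also: loss of luciferase light is scored as toxicity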
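To flag toxic compounds, the library was rerun on cells for 24 hr at 37 deg C and 5% CO2. Viability-linked luminescence was captured 12 min after adding luciferase detection reagent.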
BRCA1 expr act: BRCA1 expression activation. MCF7-BRCA1-FFLuc reporter, luminescence, 48 h; response scale: scaled: vehicle 0%, 10 µM genistein 100%. Potency, µM (series often up to 46.1 µM), most hits filed as activators. actives 1.1% (n = 380,000). AID 624202; also: nearly all actives have a fitted effect of over 80% in size
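Reporter cells (MCF7, BRCA1 promoter-firefly luciferase) received library compounds across a concentration series for 48 h. End-point luminescence was measured and concentration-effect curves derived after normalization.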
GLP1R inv ag: GLP-1 receptor (human) inverse agonism; P43220; HEK293 GLP-1R CRE-luciferase, luminescence, 24 h; GLP-1R form is constitutively active; Potency, µM (top dose mostly 38.3 µM), most hits filed as inhibitors; actives 1.6% (n = 410,000); AID 624417; also: nearly all actives have a fitted effect of over 55% in size
Target sequence (P43220 whole entry, looked up): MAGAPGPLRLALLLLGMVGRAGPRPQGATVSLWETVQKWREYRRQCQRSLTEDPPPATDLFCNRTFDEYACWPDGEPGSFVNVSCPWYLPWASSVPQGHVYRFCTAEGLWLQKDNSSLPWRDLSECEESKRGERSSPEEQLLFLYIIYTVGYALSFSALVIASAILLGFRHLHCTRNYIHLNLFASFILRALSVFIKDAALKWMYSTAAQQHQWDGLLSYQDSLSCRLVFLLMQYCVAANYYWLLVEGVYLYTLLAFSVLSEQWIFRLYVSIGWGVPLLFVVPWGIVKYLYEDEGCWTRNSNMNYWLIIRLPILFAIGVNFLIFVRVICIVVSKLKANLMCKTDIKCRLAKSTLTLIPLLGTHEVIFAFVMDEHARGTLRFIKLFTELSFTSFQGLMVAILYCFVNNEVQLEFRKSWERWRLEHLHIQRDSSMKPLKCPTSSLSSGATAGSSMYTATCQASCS
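Luminescence readout: a drop in cAMP-driven luciferase signal flags inverse agonism at a constitutively active GLP-1R stably expressed in HEK293. Compound exposure lasted 24 hr at 37 deg C, 5% CO2.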
GLP1R ag: GLP-1 receptor (human) agonism. P43220. HEK293 GLP-1R CRE-luciferase, luminescence, 4-6 h; cells express a hypersensitive GLP-1R form. Potency, µM (top dose mostly 45.6 µM), hits mostly activators. actives 0.007% (n = 380,000). AID 624172
Hits are given with their value; . = inactive; ? = inconclusive; / = no result shown. In the library only some 2.6% were active in any assay of this set; here they are far more common. Calls follow the shape of the dose curve; as a rule, active = well fitted curve in the direction sought with a large enough effect; inconclusive = small, poorly fitted or top-dose-only effect, or another doubt; inactive = no such curve, though single readings can be large; an effect the other way counts as inactive or inconclusive.

SMILES	HEK293 tox	BRCA1 expr act	GLP1R inv ag	GLP1R ag
Oc1ccc(Cl)cc1CNc1cnc2ccccc2c1	.	.	10µM	.
Cc1ccc(C(=O)C(C(=O)/C=C/c2ccccc2)=C2SCCCS2)cc1	?	.	2µM	.
CN1CCN(CC2(O)CCN(S(=O)(=O)c3ccc(Cl)cc3)CC2)CC1	.	.	0.891µM	.
CSc1ccccc1OCc1cc(C(=O)N[C@H]2CCCCNC2=O)no1	.	11µM	.	.
CCN1CCN(C(=O)c2ccc3c(c2)N(Cc2c(F)cccc2Cl)C(=O)c2ccccc2S3)CC1	.	/	.	/
COc1ccc(-c2nnn(Cc3ccccc3F)n2)cc1	.	4µM	?	.
O=C(CSc1ncc2c(n1)-c1cc(Cl)ccc1N(Cc1ccccc1F)S2(=O)=O)Nc1cccc(C(F)(F)F)c1	.	.	.	/
Fc1ccccc1Cc1cn2cc(-c3ccc(Cl)cc3)nc2s1	.	?	.	.
N=C1S/C(=C\c2ccco2)C(=O)N1c1ccc2c(c1)OCO2	.	.	.	.
NC(=O)C1CCN(C(=O)C2CC(=O)N(Cc3ccccc3)C2)CC1 (centres undefined)	.	.	.	.
Cc1ccccc1Nc1c(-c2cccc(N(C)C)c2)nc2ccc(Br)cn12	.	/	.	/
CC(C)(C)C(=O)CSc1n[nH]c(-c2ccccc2)n1	/	7.94µM	/	/
CCN(CC)CCCNC(=O)c1ccc(S(=O)(=O)Nc2ccc(C)c(C)c2)cc1	.	.	7.94µM	.
N#CCC(=O)N/N=C\c1cccc(OC/C=C/c2ccccc2)c1	.	.	3.2µM	.
CC(C)(C)C(=O)OCC(=O)C1CCC2C3CCC4=CC(=O)CCC4(C)C3CCC12C (centres undefined)	/	/	/	.
COc1ccc(Nc2ncnc3c2c(C)c(C)n3CCCN(C)C)cc1	.	.	11.2µM	.
COc1ccc(CNC(=S)NCc2ccc(OC)cc2)cc1	.	.	.	.
COc1ccccc1N1CCN(C(=O)C(CCSC)NS(=O)(=O)c2ccc3c(c2)oc(=O)n3C)CC1 (centres undefined)	.	/	.	/
CCC(C)C(C(=O)OCC[N+](C)(CC)CC)c1ccccc1 (centres undefined)	/	/	/	.
CCOC(=O)CC(NC(=O)c1cc2cc(Br)cc(OC)c2oc1=O)c1ccc(OC)cc1 (centres undefined)	.	.	.	.
CC1CCN(c2oc(-c3ccc(COc4ccccc4)o3)nc2C#N)CC1	.	/	?	/
COc1ccc(C2c3c(n(C)c4ccccc34)C(=O)N2CC(=O)Nc2ccc(Cl)cc2)cc1 (centres undefined)	.	/	.	/
O=C1CC(/C=C/c2ccncc2)=Nc2ccccc2N1	.	.	2.5µM	.
CSc1ccc(Cl)c(C(=O)NCCOc2cc(C(C)C)ccc2C)c1	.	.	11µM	.
CS/C(N)=N/N=C/c1ccc([N+](=O)[O-])cc1	.	11.2µM	.	.
SMILES	HEK293 tox	BRCA1 expr act	GLP1R inv ag	GLP1R ag
O=C(CN(c1ccc2c(c1)OCCO2)S(=O)(=O)c1ccccc1)N1CCN(Cc2ccccc2)CC1	.	.	?	.
Cc1cccc(NC(=O)Nc2cc(C)cc(C)n2)c1	.	3.5µM	.	.
CCC(C(=O)OCC(=O)N1C(C)CCCC1C)c1ccccc1 (centres undefined)	.	.	8.9µM	.
COc1cccc(O)c1CN1CCCC(C(=O)c2cccc(C(F)(F)F)c2)C1 (centres undefined)	?	.	13µM	.
COc1ccc(NC(=O)Cn2cnc3c(nc4n3CCCCC4)c2=O)c(OC)c1	.	/	.	/
CCN(CC)c1ccc2cc(-c3nc4ccccc4[nH]3)c(=O)oc2c1	.	.	.	.
O=C(c1ccc2c3n(nc2c1)-c1ccccc1CO3)N1CCCCC1	.	?	?	.
O=C(CC1CC2CCC1C2)NC1CCCCCCC1 (centres undefined)	.	?	?	.
CCc1ccccc1NC(=O)N1CCN(Cc2nc3ccc(C)cc3o2)CC1	.	.	?	/
Cc1ccc(C)c(-c2[nH]ncc2CN2CCCC(CO)(Cc3ccccc3C)C2)c1 (centres undefined)	?	.	10µM	.
COc1ccc(NC(=S)N/N=C/c2ccc(F)cc2)cc1OC	5.6µM	?	?	.
O=C(NCCn1cc(SCc2ccc(C(F)(F)F)cc2)c2ccccc21)c1cccs1	.	.	11µM	.
Cc1[nH]c2ccccc2c1/C=N/NC(=O)c1cccc(S(=O)(=O)Nc2cccc(C(F)(F)F)c2)c1	?	.	12.6µM	.
CCOc1cc(C2Nc3ccccc3C(=O)N2Cc2ccco2)ccc1O (centres undefined)	/	.	/	/
COc1cccc(C=C2Cc3ccccc3C2=O)c1	.	.	.	.
CC(C)(C)NC(=O)CSc1nnc(-c2ccccc2)c(-c2ccccc2)n1	.	.	8.91µM	.
Cc1cccc(N2CCN(C(=O)Cn3ncc4c3-c3cc(C)ccc3OC4)CC2C)c1 (centres undefined)	.	.	11µM	/
CC(=O)C1CN(S(=O)(=O)c2ccc(C)cc2)C(c2ccccc2)CC1C (centres undefined)	.	/	?	/
COC(=O)C1=C(C)N(c2ccc(Cl)c(Cl)c2)C(=O)C1	.	.	13µM	.
Clc1ccccc1-c1cc2nc(NCCCn3ccnc3)ccn2n1	.	10µM	.	.
CCCCCCCCN1C(=O)[C@H](CC(=O)NCc2cccs2)C[C@@]2(C(=O)OC)CC(C)(C)CC=C12	.	/	8.9µM	/
CCc1ccc(CNc2ccc3c(c2)ncn3C)cc1	.	?	.	.
CCCCC(c1nnnn1Cc1ccco1)N1CCN(c2nc3ccccc3s2)CC1 (centres undefined)	.	.	7.08µM	.
COc1cccc(NC(=S)N2CCCN(Cc3ccc(F)cc3)C2)c1	.	.	?	.
CCOC(=O)N1CCN(C(=O)c2ccc3c(c2)sc2nc(-c4ccccc4)cn23)CC1	.	10µM	.	.
SMILES	HEK293 tox	BRCA1 expr act	GLP1R inv ag	GLP1R ag
COc1ccc(CCC(=O)NO)cc1	/	.	/	/
COc1ccc(CN2CCN(C(c3ccc(F)cc3)c3ccc(F)cc3)CC2)c(OC)c1OC	?	.	10µM	.
C=CC[C@H](CC(=O)N(CCO)Cc1ccccc1)C(=O)N[C@H](C)COC(=O)[C@@H](CC=C)Cc1ccc(F)cc1	.	.	11.2µM	.
Cc1cc(C)nc(NC(=S)NC(=O)c2ccccc2F)n1	.	.	.	.
COc1cc(/C=C/C(=O)c2ccc(C)c([N+](=O)[O-])c2)cc(OC)c1O	.	.	10µM	.
CCOC(=O)c1ccc(N2C(=O)[C@@H](c3ccccc3)[C@H]2c2ccccc2)cc1	.	.	5.01µM	.
CCCCC1CCC(C(=O)Nc2ccccc2N2CCOCC2)CC1 (centres undefined)	.	.	10µM	.
